This is part of a sample that, as a whole, favours compounds with a hit. Of some 83,000 tested, about 20% had one in any assay.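 Values shown are percent growth following 48 h exposure of cells in 96-well plates to a single concentration of compound; below 10 was considered active.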 The source made the active and inactive calls.
Assays:
Test in all cases: NCI-60 one-dose screen, 48 h (100 = growth as untreated, 0 = no growth, -100 = all killed)
Conditions in all cases: 10 µM unless noted
[1] = tested on: NCI-H23 lung
[2] = tested on: NCI-H226 lung
[3] = tested on: NCI-H322M lung
[4] = tested on: HOP-62 NSCLC
[5] = tested on: NCI-H460 lung
[6] = tested on: HOP-92 NSCLC
[7] = tested on: NCI-H522 lung
[8] = tested on: A549/ATCC NSCLC
[9] = tested on: 786-0 renal
[10] = tested on: COLO 205 colon

Measured: growth

C[C@@H]1CC[C@@H]2[C@@H]1[C@H](OC(=O)/C=C/c1ccccc1)[C@]1(c3ccccc3)C[C@@H](OC(=O)CO)[C@@]2(C)O1
inactive: [1] 102% | [2] 88.8% | [3] 88% | [4] 101% | [5] 92% | [6] 78.8% | [7] 88.5% | [8] 80.2% | [9] 98% | [10] 107%

Cc1nn(-c2ccccc2)c2nc(C)n(-c3ccc(Br)cc3)c(=O)c12
inactive: [1] 16% | [2] 49% | [3] 51.3% | [4] 35.1% | [6] 56.3% | [8] 21.3% | [9] 43.3%
active: [5] 7.92% | [7] -14.1% | [10] 1.32%

CCCCCCCCCC(=O)Oc1ccc(/C(=C(/C)c2ccccc2)c2ccc(OCCN3CCCC3)cc2)cc1
inactive: [1] 26.8% | [2] 65.7% | [3] 32.8% | [8] 11.3%
active: [4] -1.82% | [5] -7.47% | [6] -19% | [7] -26.3% | [9] -58.6% | [10] -57.1%

N=c1c2ccccc2nc2n1CCCCC2
inactive: [1] 102% | [2] 102% | [3] 112% | [4] 105% | [5] 113% | [6] 133% | [7] 116% | [8] 101% | [9] 119% | [10] 104%

COc1cccc(-c2nc3sccn3c2-c2ccnc(NCCCNS(=O)(=O)c3ccc(Cl)cc3)c2)c1
inactive: [1] 54.4% | [2] 42% | [3] 74.4% | [4] 88.7% | [5] 49.9% | [6] 72% | [7] 55.5% | [8] 40.8% | [9] 58.4% | [10] 44.9%

CCCCCCCCOC(=O)CC[C@@H](C)[C@H]1CC[C@H]2[C@@H]3[C@H](OC(=O)CCN)C[C@@H]4C[C@H](OC(=O)CCN)CC[C@]4(C)[C@H]3C[C@H](OC(=O)CCN)[C@]12C
inactive: [1] 90.3% | [2] 89.8% | [3] 71.4% | [4] 37.7% | [5] 73.7% | [6] 40.7% | [7] 10.8% | [8] 81.3% | [9] 99.1% | [10] 66.4%

From PubChem BioAssay (NCI)
